Details in all cases: mRNA level, 48 h; actives raise or lower the signal
Read-out in assay [1]: Lipase C (LIPC), LIPC (gene 3990)
Nature of the assay: LTEA_HepaRG_LIPC: Life Technologies and Expression Analysis (LTEA) Assay for Lipase C (LIPC) using HepaRG (AID 2283514). In a few lines:
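HepaRG cells, 48 h after plating, treated in duplicate for 48 h in serum-free induction medium over 8 half-log concentrations from 100 uM, 0.5% DMSO. LIPC mRNA by TaqMan qRT-PCR normalized to ACTB/GAPDH/POLR2A; bidirectional fit versus DMSO.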

Read-out in assay [2]: Lipoprotein lipase (LPL), LPL (gene 4023)
Nature of the assay: LTEA_HepaRG_LPL: Life Technologies and Expression Analysis (LTEA) Assay for Lipoprotein lipase (LPL) using HepaRG (AID 2283515). In a few lines:
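Differentiated HepaRG cells, plated 48 h, then exposed 48 h in serum-free induction medium to 8 concentrations (top 100 uM, half-log steps) in 0.5% DMSO, duplicate. LPL mRNA measured by qRT-PCR, normalized to ACTB, GAPDH and POLR2A.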

Read-out in assay [3]: MicroRNA 122 (MIR122), gene 406906
Nature of the assay: LTEA_HepaRG_MIR122: Life Technologies and Expression Analysis (LTEA) Assay for MicroRNA 122 (MIR122) using HepaRG (AID 2283516). Also: the transcript read is the microRNA miR-122. In a few lines: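 Differentiated human HepaRG cells were exposed 48 h in serum-free induction medium to eight half-log concentrations (top 100 uM, 0.5% DMSO). Transcript level was measured by TaqMan qRT-PCR, normalized to ACTB, GAPDH and POLR2A, and fitted bidirectionally versus DMSO.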

Read-out in assay [4]: matrix metalloproteinase-10 (MMP10), MMP10 (gene 4319)
Nature of the assay: LTEA_HepaRG_MMP10: Life Technologies and Expression Analysis (LTEA) Assay for matrix metalloproteinase-10 (MMP10) using HepaRG (AID 2283517). In a few lines: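 Differentiated HepaRG cells in serum-free induction medium exposed 48 h in duplicate to 8-point half-log series up to 100 uM in 0.5% DMSO. mRNA quantified by qRT-PCR, normalised to ACTB, GAPDH, POLR2A; bidirectional fit versus DMSO.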

Read-out in the next assay: MYC, MYC (gene 4609)
Nature of the assay: LTEA_HepaRG_MYC: Life Technologies and Expression Analysis (LTEA) Assay for MYC using HepaRG (AID 2283518). In a few lines: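 Expression changes were scored by TaqMan qRT-PCR with ACTB, GAPDH and POLR2A normalization. Cultures in serum-free induction medium received duplicate 8-point concentration series, highest 100 uM, for 48 h; DMSO (0.5%) served as baseline.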

Read-out in assay [5]: matrix metalloproteinase-3 (MMP3), MMP3 (gene 4314)
Nature of the assay: LTEA_HepaRG_MMP3: Life Technologies and Expression Analysis (LTEA) Assay for matrix metalloproteinase-3 (MMP3) using HepaRG (AID 2283519). In a few lines:
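HepaRG cells (~100,000/well) in serum-free induction medium were dosed in duplicate for 48 h with an 8-point half-log series from 100 uM, 0.5% DMSO. MMP3 mRNA was quantified by Fluidigm TaqMan qRT-PCR, normalized to three housekeeping genes.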

Read-out in assay [6]: Paternally Expressed 10 (PEG10), PEG10 (gene 23089)
Nature of the assay: LTEA_HepaRG_PEG10: Life Technologies and Expression Analysis (LTEA) Assay for Paternally Expressed 10 (PEG10) using HepaRG (AID 2283520). In a few lines: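 Differentiated HepaRG cells, plated 48 h then switched to serum-free induction medium, were exposed in duplicate for 48 h to eight half-log concentrations topping at 100 uM in 0.5% DMSO. PEG10 mRNA was quantified by TaqMan qRT-PCR, normalised to ACTB, GAPDH and POLR2A.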

Read-out in assay [7]: Phosphatase and tensin (PTEN), PTEN (gene 5728)
Nature of the assay: LTEA_HepaRG_PTEN: Life Technologies and Expression Analysis (LTEA) Assay for Phosphatase and tensin (PTEN) using HepaRG (AID 2283523). In a few lines: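 HepaRG cells, 48 h after plating, exposed in duplicate for 48 h in serum-free induction medium to 8 half-log concentrations up to 100 uM (0.5% DMSO). PTEN mRNA by qRT-PCR, normalized to ACTB, GAPDH, POLR2A; bidirectional fit versus DMSO.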

Read-out in assay [8]: Nuclear factor NF-kappa-B p105 subunit (Homo sapiens) (UniProt P19838)
Nature of the assay: LTEA_HepaRG_NFKB1: Life Technologies and Expression Analysis (LTEA) Assay for Nuclear Factor Kappa B Subunit 1 (NFKB1) using HepaRG (AID 2283521).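 Also: TaqMan qRT-PCR transcript normalised to ACTB GAPDH and POLR2A housekeeping genes.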 In a few lines: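 Differentiated human HepaRG cells in serum-free induction medium with 0.5% DMSO were exposed for 48 h to eight half-log concentrations, top 100 uM, in duplicate. NFKB1 mRNA measured by Fluidigm TaqMan qRT-PCR, normalised to ACTB, GAPDH and POLR2A; bidirectional fit versus DMSO.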

Read-out in assay [9]: Protein phosphatase 2A (PPP2R4), PTPA (gene 5524)
Nature of the assay: LTEA_HepaRG_PPP2R4: Life Technologies and Expression Analysis (LTEA) Assay for Protein phosphatase 2A (PPP2R4) using HepaRG (AID 2283522). In a few lines:
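Differentiated HepaRG cells in serum-free induction medium were exposed in duplicate for 48 h to eight concentrations, top 100 uM with half-log dilutions, in 0.5% DMSO. PPP2R4 mRNA was quantified by TaqMan qRT-PCR, normalized to ACTB, GAPDH and POLR2A.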

The values below come from PubChem BioAssay (EPA / NIEHS).

Several values for one entry are separate records, joined by “and”; a condition that tells them apart may be missing. Equal entries are not always repeated. More than one record can exist for a structure, and the calls need not agree. Activity calls are given as the source filed them. The calls were made as follows: active = hit-call score of the fitted dose curve at least 0.9, where 1 is the maximum; inactive = score below 0.9.

Chain of Nuclear factor NF-kappa-B p105 subunit (Homo sapiens) (P19838 whole entry, looked up): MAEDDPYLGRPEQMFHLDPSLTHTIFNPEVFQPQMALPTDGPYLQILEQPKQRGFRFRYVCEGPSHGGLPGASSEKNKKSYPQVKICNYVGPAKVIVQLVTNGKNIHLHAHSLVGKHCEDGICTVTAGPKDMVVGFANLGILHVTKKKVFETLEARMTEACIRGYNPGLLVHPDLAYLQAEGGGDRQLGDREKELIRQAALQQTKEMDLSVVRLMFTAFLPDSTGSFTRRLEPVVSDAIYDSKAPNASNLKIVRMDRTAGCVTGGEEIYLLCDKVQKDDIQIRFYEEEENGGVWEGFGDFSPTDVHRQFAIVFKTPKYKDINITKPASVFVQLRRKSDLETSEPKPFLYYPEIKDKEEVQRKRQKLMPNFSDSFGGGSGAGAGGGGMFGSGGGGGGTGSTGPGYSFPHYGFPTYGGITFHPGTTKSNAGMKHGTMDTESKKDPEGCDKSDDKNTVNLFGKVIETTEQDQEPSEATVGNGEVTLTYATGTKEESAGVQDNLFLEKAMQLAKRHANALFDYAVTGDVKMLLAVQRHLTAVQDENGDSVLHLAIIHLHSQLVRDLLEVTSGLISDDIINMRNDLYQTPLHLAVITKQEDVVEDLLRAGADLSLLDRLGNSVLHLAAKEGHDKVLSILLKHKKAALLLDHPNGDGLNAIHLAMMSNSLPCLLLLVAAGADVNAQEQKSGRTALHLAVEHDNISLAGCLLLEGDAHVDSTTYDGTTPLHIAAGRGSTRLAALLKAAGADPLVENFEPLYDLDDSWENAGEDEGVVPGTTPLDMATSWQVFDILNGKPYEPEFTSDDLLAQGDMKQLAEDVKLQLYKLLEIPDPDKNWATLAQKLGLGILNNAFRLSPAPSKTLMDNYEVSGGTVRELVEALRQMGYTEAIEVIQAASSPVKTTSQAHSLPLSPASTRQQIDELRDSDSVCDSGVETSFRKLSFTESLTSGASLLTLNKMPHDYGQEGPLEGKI

Turning to `O=C(O)c1ccccc1`, the outcome was “inactive” in assay [1]; “inactive” in assay [2]; “inactive” in assay [3]; “inactive” in assay [4]; “inactive” in the assay with MYC, MYC (gene 4609); “inactive” in [5]. Moreover, the outcome in assay [6] and in assay [7] was inactive.

On to `C[C@]12C[C@H](O)[C@H]3[C@@H](CCC4=CC(=O)CC[C@@]43C)[C@@H]1CC[C@@H]2C(=O)CO`, for which the outcome is “inactive” in [1]; “inactive” in assay [2]; “inactive” in [3]; “inactive” in assay [4]; “inactive” with MYC, MYC (gene 4609); “inactive” in [5]. The result in assay [6], in [8] and in assay [7] was inactive.

With `CCCCOC(=O)[C@@H](C)Oc1ccc(Oc2ccc(C(F)(F)F)cn2)cc1`, the outcome in assay [1] is “inactive”; in [3], “inactive”; in [4] it was “inactive”; in the assay with MYC, MYC (gene 4609), “inactive”; in assay [5], “inactive”; in assay [8], “inactive”. In addition, the outcome in assay [9] and in [7] was inactive. In addition, in assay [6], the concentration at half-maximal activity (AC50) (in general, the concentration at which the activity in the assay is half-maximal) was 5.38 µM (active).

For `CCSC(=O)N(CC(C)C)CC(C)C`, the outcome in assay [1] was “inactive”; in assay [2], “inactive”; in assay [3], “inactive”; in assay [4] it was “inactive”; with MYC, MYC (gene 4609) it was “inactive”; in assay [5], “inactive”. Further, the compound was called inactive in assay [6], in [8], in [9] and in [7].

In the case of `c1ccc2[nH]c(-c3cscn3)nc2c1`, the call in [1], in assay [3], in assay [4], in assay [5], in assay [8] and in assay [7] was inactive. Also, the concentration at half-maximal activity (AC50) with MYC, MYC (gene 4609) was 40 µM (active); in assay [6], 26.6 µM (active).

Take `S=C(S)NCCNC(=S)S.[Mn+2].[S-]C([S-])=NCCN=C([S-])[S-].[Zn+2]`: the AC50 in [1] is 1.21 µM (active) and 1.2 µM (active) and 1.48 µM (active); in assay [3] it was 780 nM (active) and 954 nM (active) and 816 nM (active); in assay [4], 846 nM (active) and 655 nM (active); with MYC, MYC (gene 4609) it was 4.59 µM (active) and 3.61 µM (active); in [6], 110 nM (active) and 262 nM (active) and 190 nM (active); in assay [7] it was 1.75 µM (active) and 2.98 µM (active) and 2.22 µM (active). Moreover, the outcome with MYC, MYC (gene 4609) was “inactive”; in assay [5] it was “inactive”.

On to `O=C(c1ccccc1)C1CCCCC1`, for which the outcome in [1] was “inactive”; in [3], “inactive”; in [4] it was “inactive”; in the assay with MYC, MYC (gene 4609), “inactive”; in assay [5] it was “inactive”; in [6] it was “inactive”. Further, the outcome in [8], in assay [9] and in assay [7] was inactive.

As to `CCCCOCCOCCOCc1cc2c(cc1CCC)OCO2`, the outcome was “inactive” in [1]; “inactive” in assay [3]; “inactive” in assay [4]; “inactive” with MYC, MYC (gene 4609); “inactive” in assay [5]; “inactive” in assay [6]. The call in assay [8], in [9] and in [7] was inactive.

Consider `CC1(C)C(C=C(Cl)Cl)C1C(=O)OCc1cccc(Oc2ccccc2)c1` (centres undefined), for which the outcome in [1] was “inactive”; in assay [2], “inactive”; in [3], “inactive”; in assay [4], “inactive”; with MYC, MYC (gene 4609), “inactive”; in [5] it was “inactive”. Also, the result in assay [6], in assay [9] and in assay [7] was inactive.

For `CCCCC(CC)COC(=O)c1ccccc1C(=O)O` (centres undefined), the outcome in [1] was “inactive”; in assay [2] it was “inactive”; in assay [3], “inactive”; in [4] it was “inactive”; with MYC, MYC (gene 4609), “inactive”; in assay [5], “inactive”. Besides, the outcome in [6] and in assay [7] was inactive.

On to `O=C(c1ccc(O)cc1O)c1ccc(O)cc1O`, for which the outcome was “inactive” in assay [1]; “inactive” in assay [3]; “inactive” in [4]; “inactive” in the assay with MYC, MYC (gene 4609); “inactive” in [5]; “inactive” in assay [6]. Further, the compound was called inactive in [8], in [9] and in assay [7].

`CCOC(=O)C(C)Oc1ccc(Oc2cnc3cc(Cl)ccc3n2)cc1` (centres undefined): the outcome is “inactive” in assay [1]; “inactive” in assay [2]; “inactive” in assay [3]; “inactive” in assay [4]; “inactive” with MYC, MYC (gene 4609); “inactive” in assay [6]. Besides, in assay [7], the compound was classed as inactive. Also, the concentration at half-maximal activity (AC50) in assay [5] is 8.53 µM (active).
